Measurements as given in PMC8384837, “Expanding the binding specificity for RNA recognition by a PUF domain”.
Numbering of substitutions follows the chain as printed.

Assays:
Experiment in all cases: yeast three-hybrid, YBZ-1, SC-Leu-His + 0.5 mM 3-AT, 4 days
Conditions in all cases: tags: N-Gal4 AD-HA kept; label: inside an RPR1-promoter hybrid RNA with tandem MS2 sites; ssRNA
PUM1 PUF domain R1-RGN = PUM1 PUF domain R1-RGN (Homo sapiens, UniProt Q14671 828-1176, S863R;R864G;Q867N)
Procedure, shortened: (§1)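 Matching RNA elements and Pumilio-1 PUF domain libraries, randomized at the three base-contacting residues of every repeat, were co-expressed from a centromeric plasmid in strain YBZ-1 (LexA–MS2 coat fusion, HIS3 reporter). The repeat regions were PCR-amplified and Illumina-sequenced from cells grown four days on SC-Leu (input) or SC-Leu-His + 0.5 mM 3-AT (selection). The interaction score is the log change in variant frequency from input to selection. It is computed in log2, with a pseudocount of 1 for absent variants.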

PUM1 PUF domain R5-PRK = PUM1 PUF domain R5-PRK (Homo sapiens, UniProt Q14671 828-1176, C1007P;Q1011K)
Chain of PUM1 PUF domain R5-PRK (Q14671 828-1176 C1007P/Q1011K): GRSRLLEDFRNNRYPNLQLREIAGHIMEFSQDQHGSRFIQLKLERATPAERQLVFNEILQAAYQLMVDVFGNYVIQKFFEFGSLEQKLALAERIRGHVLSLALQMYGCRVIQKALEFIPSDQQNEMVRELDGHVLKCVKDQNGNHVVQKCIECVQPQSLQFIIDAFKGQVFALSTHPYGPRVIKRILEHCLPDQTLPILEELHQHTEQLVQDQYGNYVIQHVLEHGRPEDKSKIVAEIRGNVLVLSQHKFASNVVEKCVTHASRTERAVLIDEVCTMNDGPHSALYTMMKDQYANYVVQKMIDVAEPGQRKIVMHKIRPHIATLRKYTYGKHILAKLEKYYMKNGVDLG
Procedure, shortened: as §1

PUM1 PUF domain R5-RFI = PUM1 PUF domain R5-RFI (Homo sapiens, UniProt Q14671 828-1176, C1007R;R1008F;Q1011I)
Procedure, shortened: as §1

PUM1 PUF domain R3-LYR = PUM1 PUF domain R3-LYR (Homo sapiens, UniProt Q14671 828-1176, C935L;R936Y;Q939R)
Procedure, shortened: as §1

PUM1 PUF domain R1-WKR = PUM1 PUF domain R1-WKR (Homo sapiens, UniProt Q14671 828-1176, S863W;R864K;Q867R)
Procedure, shortened: as §1

PUM1 PUF domain R6-VYH = biological target: T1, PUM1 PUF domain R6-VYH (Homo sapiens, UniProt Q14671 828-1176, N1043V;Q1047H)
T1 sequence: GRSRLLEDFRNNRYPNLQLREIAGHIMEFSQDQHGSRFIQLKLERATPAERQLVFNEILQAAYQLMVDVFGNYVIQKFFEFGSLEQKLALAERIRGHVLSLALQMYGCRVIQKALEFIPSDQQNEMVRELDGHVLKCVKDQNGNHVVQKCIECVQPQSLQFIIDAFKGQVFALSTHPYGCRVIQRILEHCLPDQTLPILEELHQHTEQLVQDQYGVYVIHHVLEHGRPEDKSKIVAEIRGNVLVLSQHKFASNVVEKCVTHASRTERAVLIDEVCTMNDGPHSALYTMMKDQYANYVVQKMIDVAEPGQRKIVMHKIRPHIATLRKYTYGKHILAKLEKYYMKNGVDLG
Procedure, shortened: as §1

PUM1 PUF domain R8-KRV = PUM1 PUF domain R8-KRV (Homo sapiens, UniProt Q14671 828-1176, N1122K;Y1123R;Q1126V)
Procedure, shortened: as §1

PUM1 PUF domain R8-RFK = PUM1 PUF domain R8-RFK (Homo sapiens, UniProt Q14671 828-1176, N1122R;Y1123F;Q1126K)
Procedure, shortened: as §1

PUM1 PUF domain R8-RYC = PUM1 PUF domain R8-RYC (Homo sapiens, UniProt Q14671 828-1176, N1122R;Q1126C)
Procedure, shortened: as §1

PUM1 PUF domain R8-LYI = PUM1 PUF domain R8-LYI (Homo sapiens, UniProt Q14671 828-1176, N1122L;Q1126I)
Procedure, shortened: as §1

PUM1 PUF domain R3-VWD = PUM1 PUF domain R3-VWD (Homo sapiens, UniProt Q14671 828-1176, C935V;R936W;Q939D)
Procedure, shortened: as §1

PUM1 PUF domain R6-HFV = biological target: T2, PUM1 PUF domain R6-HFV (Homo sapiens, UniProt Q14671 828-1176, N1043H;Y1044F;Q1047V)
T2 sequence: T1 sequence with V216H, Y217F, H220V
Procedure, shortened: as §1

PUM1 PUF domain R4-VMC = PUM1 PUF domain R4-VMC (Homo sapiens, UniProt Q14671 828-1176, N971V;H972M;Q975C)
Procedure, shortened: as §1

PUM1 PUF domain R1-KAV = PUM1 PUF domain R1-KAV (Homo sapiens, UniProt Q14671 828-1176, S863K;R864A;Q867V)
Procedure, shortened: as §1

PUM1 PUF domain R8-GFK = PUM1 PUF domain R8-GFK (Homo sapiens, UniProt Q14671 828-1176, N1122G;Y1123F;Q1126K)
Procedure, shortened: as §1

PUM1 PUF domain R4-VNV = PUM1 PUF domain R4-VNV (Homo sapiens, UniProt Q14671 828-1176, N971V;H972N;Q975V)
Procedure, shortened: as §1

PUM1 PUF domain R2-AWH = PUM1 PUF domain R2-AWH (Homo sapiens, UniProt Q14671 828-1176, N899A;Y900W;Q903H)
Procedure, shortened: as §1

PUM1 PUF domain R2-LFA = PUM1 PUF domain R2-LFA (Homo sapiens, UniProt Q14671 828-1176, N899L;Y900F;Q903A)
Procedure, shortened: as §1

PUM1 PUF domain R7-DYV = PUM1 PUF domain R7-DYV (Homo sapiens, UniProt Q14671 828-1176, S1079D;N1080Y;E1083V)
Procedure, shortened: as §1

PUM1 PUF domain R5-KMV = PUM1 PUF domain R5-KMV (Homo sapiens, UniProt Q14671 828-1176, C1007K;R1008M;Q1011V)
Procedure, shortened: as §1

GGCUAGAACUAGUGGAUCCCCCGGCGCCCGGCGGCUCGAGCCCGGGUAAGUGUAAAUGGUCUGCAUGCCGCCGGGCGCCAUGCCUGCAGGUCGACUCUAGAAAACAUG
binding signal (PUM1 PUF domain R1-RGN): 0.76 log2 enrichment (interaction score)

GGCUAGAACUAGUGGAUCCCCCGGCGCCCGGCGGCUCGAGCCCGGGUAAGUGUGAAUAGUCUGCAUGCCGCCGGGCGCCAUGCCUGCAGGUCGACUCUAGAAAACAUG
binding signal (PUM1 PUF domain R5-PRK): 3.87 log2 enrichment (interaction score)
binding signal (PUM1 PUF domain R5-RFI): 3.33 log2 enrichment (interaction score)

GGCUAGAACUAGUGGAUCCCCCGGCGCCCGGCGGCUCGAGCCCGGGUAAGUGUAAUUAGUCUGCAUGCCGCCGGGCGCCAUGCCUGCAGGUCGACUCUAGAAAACAUG
binding signal (PUM1 PUF domain R3-LYR): 4.25 log2 enrichment (interaction score)

GGCUAGAACUAGUGGAUCCCCCGGCGCCCGGCGGCUCGAGCCCGGGUAAGUGUUAAUAGUCUGCAUGCCGCCGGGCGCCAUGCCUGCAGGUCGACUCUAGAAAACAUG
binding signal (PUM1 PUF domain R5-PRK): 4.06 log2 enrichment (interaction score)

GGCUAGAACUAGUGGAUCCCCCGGCGCCCGGCGGCUCGAGCCCGGGUAAGUGUAAAUCGUCUGCAUGCCGCCGGGCGCCAUGCCUGCAGGUCGACUCUAGAAAACAUG
binding signal (PUM1 PUF domain R1-WKR): 1.59 log2 enrichment (interaction score)
binding signal (PUM1 PUF domain R1-RGN): 1.85 log2 enrichment (interaction score)

GGCUAGAACUAGUGGAUCCCCCGGCGCCCGGCGGCUCGAGCCCGGGUAAGUGAAAAUAGUCUGCAUGCCGCCGGGCGCCAUGCCUGCAGGUCGACUCUAGAAAACAUG
binding signal (PUM1 PUF domain R6-VYH): 5.62 log2 enrichment (interaction score)

GGCUAGAACUAGUGGAUCCCCCGGCGCCCGGCGGCUCGAGCCCGGGUAAGUGUAAAUAGUCUGCAUGCCGCCGGGCGCCAUGCCUGCAGGUCGACUCUAGAAAACAUG
binding signal (PUM1 PUF domain R3-LYR): 4.29 log2 enrichment (interaction score)
binding signal (PUM1 PUF domain R8-KRV): 2.09 log2 enrichment (interaction score)
binding signal (PUM1 PUF domain R8-RFK): 6.27 log2 enrichment (interaction score)
binding signal (PUM1 PUF domain R8-RYC): 5.15 log2 enrichment (interaction score)
binding signal (PUM1 PUF domain R8-LYI): 1.1 log2 enrichment (interaction score)
binding signal (PUM1 PUF domain R5-PRK): 2.27 log2 enrichment (interaction score)
binding signal (PUM1 PUF domain R3-VWD): 5.84 log2 enrichment (interaction score)
binding signal (PUM1 PUF domain R6-HFV): 2.51 log2 enrichment (interaction score)
binding signal (PUM1 PUF domain R5-RFI): 3.37 log2 enrichment (interaction score)
binding signal (PUM1 PUF domain R4-VMC): 2.72 log2 enrichment (interaction score)

GGCUAGAACUAGUGGAUCCCCCGGCGCCCGGCGGCUCGAGCCCGGGUAAGUGUAAAUUGUCUGCAUGCCGCCGGGCGCCAUGCCUGCAGGUCGACUCUAGAAAACAUG
binding signal (PUM1 PUF domain R1-WKR): 3.54 log2 enrichment (interaction score)
binding signal (PUM1 PUF domain R1-RGN): 2.37 log2 enrichment (interaction score)
binding signal (PUM1 PUF domain R1-KAV): 2.36 log2 enrichment (interaction score)

GGCUAGAACUAGUGGAUCCCCCGGCGCCCGGCGGCUCGAGCCCGGGUAAGCGUAAAUAGUCUGCAUGCCGCCGGGCGCCAUGCCUGCAGGUCGACUCUAGAAAACAUG
binding signal (PUM1 PUF domain R8-KRV): 3.19 log2 enrichment (interaction score)
binding signal (PUM1 PUF domain R8-RYC): 5.8 log2 enrichment (interaction score)
binding signal (PUM1 PUF domain R8-LYI): 2.78 log2 enrichment (interaction score)
binding signal (PUM1 PUF domain R8-GFK): 3.45 log2 enrichment (interaction score)

GGCUAGAACUAGUGGAUCCCCCGGCGCCCGGCGGCUCGAGCCCGGGUAAGUGUACAUAGUCUGCAUGCCGCCGGGCGCCAUGCCUGCAGGUCGACUCUAGAAAACAUG
binding signal (PUM1 PUF domain R4-VMC): 2.94 log2 enrichment (interaction score)
binding signal (PUM1 PUF domain R4-VNV): 2.33 log2 enrichment (interaction score)

GGCUAGAACUAGUGGAUCCCCCGGCGCCCGGCGGCUCGAGCCCGGGUAAGUGUAAAAAGUCUGCAUGCCGCCGGGCGCCAUGCCUGCAGGUCGACUCUAGAAAACAUG
binding signal (PUM1 PUF domain R2-AWH): 2.3 log2 enrichment (interaction score)
binding signal (PUM1 PUF domain R2-LFA): 3.68 log2 enrichment (interaction score)

GGCUAGAACUAGUGGAUCCCCCGGCGCCCGGCGGCUCGAGCCCGGGUAAGUUUAAAUAGUCUGCAUGCCGCCGGGCGCCAUGCCUGCAGGUCGACUCUAGAAAACAUG
binding signal (PUM1 PUF domain R7-DYV): 6 log2 enrichment (interaction score)

GGCUAGAACUAGUGGAUCCCCCGGCGCCCGGCGGCUCGAGCCCGGGUAAGUGUCAAUAGUCUGCAUGCCGCCGGGCGCCAUGCCUGCAGGUCGACUCUAGAAAACAUG
binding signal (PUM1 PUF domain R5-KMV): 3.71 log2 enrichment (interaction score)
binding signal (PUM1 PUF domain R5-PRK): 2.13 log2 enrichment (interaction score)

GGCUAGAACUAGUGGAUCCCCCGGCGCCCGGCGGCUCGAGCCCGGGUAAGUGUAAGUAGUCUGCAUGCCGCCGGGCGCCAUGCCUGCAGGUCGACUCUAGAAAACAUG
binding signal (PUM1 PUF domain R3-LYR): 5.31 log2 enrichment (interaction score)
binding signal (PUM1 PUF domain R3-VWD): 1.13 log2 enrichment (interaction score)
